Results: PubChem BioAssay
“And” between values parts separate entries of the source, which are not always exact repeats. Identical values can stand only once. The source made the active and inactive calls.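 Rule for the calls, unless noted: active = normalized viability below 100% at a tested concentration; inactive = the rest.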

What was measured:
[1] = liver-stage malaria parasite growth inhibition, primary screen, cell-based, HepG2, luciferase luminescence, HepG2 viability (AID 624349; in the data active = parasite load remaining mostly below about 12%, no sharp cut-off; inactive = mostly above about 10%;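 note: 100% = mean of DMSO negative control wells on the same plate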); conditions: P. berghei liver stage in HepG2, luciferase luminescence, concentration not given here; parasite load remaining: stronger effect = lower value; viability: measured here: HepG2 viability without parasites
[2] = Cy5 fluorescence interference with SSB-bound oligo, artefact control for HCV NS3 helicase inhibitor project, biochemical, NIH Clinical Collection, E. coli SSB (AID 743268; call rule not given here)
[3] = test system: Hepatitis C virus NS3 helicase; test: HCV NS3 helicase inhibitors, primary screen, biochemical, fluorescence polarization, NIH Clinical Collection (AID 743270; call rule not given here); conditions: NS3 helicase binding to Cy5-dT15 DNA, stronger effect = higher value, concentration not given here
[4] = target: Single-stranded DNA-binding protein (Escherichia coli (strain K12)) (UniProt P0AGE0); test: E. coli SSB displacement from DNA, counter-screen for HCV NS3 helicase inhibitor project, biochemical, fluorescence polarization, NIH Clinical Collection (AID 743271; in the data active = inhibition above about 28%); conditions: stronger effect = higher value, concentration not given here
[5] = fluorescence interference in NS3h assay format, artefact control for HCV NS3 helicase inhibitor project, biochemical, NIH Clinical Collection (AID 743272; call rule not given here;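 note: HCV NS3 helicase with a Cy5 labelled single stranded DNA probe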); conditions: fluorescence interference counterscreen, stronger effect = lower value
[6] = target: 6-phosphogluconate dehydrogenase, decarboxylating (Homo sapiens) (UniProt P52209); test: 6PGD enzyme inhibitors, primary screen, biochemical, human, recombinant enzyme, NADPH absorbance (AID 1159550;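 active = at least 20% inhibition of 6-phosphogluconate dehydrogenase activity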); conditions: recombinant 6PGD, NADPH absorbance 341 nm; at 10 µM; stronger effect = higher value
Sequence of 6-phosphogluconate dehydrogenase, decarboxylating (Homo sapiens) (P52209 whole entry, looked up): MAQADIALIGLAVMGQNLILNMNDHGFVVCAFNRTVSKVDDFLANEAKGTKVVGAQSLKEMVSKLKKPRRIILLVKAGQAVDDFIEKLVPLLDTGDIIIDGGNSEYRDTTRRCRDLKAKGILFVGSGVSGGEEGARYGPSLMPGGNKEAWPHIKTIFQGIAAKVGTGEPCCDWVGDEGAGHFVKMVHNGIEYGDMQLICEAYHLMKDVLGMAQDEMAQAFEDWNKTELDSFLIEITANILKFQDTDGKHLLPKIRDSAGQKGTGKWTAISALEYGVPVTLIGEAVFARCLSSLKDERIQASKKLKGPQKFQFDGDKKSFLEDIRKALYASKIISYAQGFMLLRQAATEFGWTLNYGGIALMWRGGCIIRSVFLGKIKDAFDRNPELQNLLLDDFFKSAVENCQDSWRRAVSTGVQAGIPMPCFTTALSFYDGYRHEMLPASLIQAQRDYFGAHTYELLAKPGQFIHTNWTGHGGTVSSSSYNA

[7] = sensitizers of A549 cells to miR-34 induction, primary screen, imaging, A549 dox-inducible miR-34, nuclei and caspase counts (AID 1347080;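 active = compounds whose cell count with miR-34 switched on is under 0.7 times the count with it off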); conditions: A549 miR-34 inducible, Hoechst nuclei count, 48 h
[8] = survival rescue of mitochondrial mutant cells in low glucose, primary screen, MELAS cybrids, Rieske KO mouse fibroblasts, CellTiter-Glo (AID 1508586;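 active = mean z-score across replicates of 1.96 or higher in either the MELAS or the Rieske mutant cell line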;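 note: z relative to plate mean and SD of compound and empty wells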)
[9] = target: NAD(+) hydrolase SARM1 (Homo sapiens) (UniProt Q6SZW1); test: SARM1 TIR NADase inhibitors, cell lysate, NAD-Glo luminescence (AID 1508614;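 active = compound whose remaining NAD level is above about 45 nM, limit read from the data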;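 note: higher remaining NAD means stronger inhibition of SARM1 NADase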); conditions: SAM-TIR HEK293T lysate NADase, at 1 µM, stronger effect = higher value
Sequence of NAD(+) hydrolase SARM1 (Homo sapiens) (Q6SZW1 whole entry, looked up, the tested form may be a part): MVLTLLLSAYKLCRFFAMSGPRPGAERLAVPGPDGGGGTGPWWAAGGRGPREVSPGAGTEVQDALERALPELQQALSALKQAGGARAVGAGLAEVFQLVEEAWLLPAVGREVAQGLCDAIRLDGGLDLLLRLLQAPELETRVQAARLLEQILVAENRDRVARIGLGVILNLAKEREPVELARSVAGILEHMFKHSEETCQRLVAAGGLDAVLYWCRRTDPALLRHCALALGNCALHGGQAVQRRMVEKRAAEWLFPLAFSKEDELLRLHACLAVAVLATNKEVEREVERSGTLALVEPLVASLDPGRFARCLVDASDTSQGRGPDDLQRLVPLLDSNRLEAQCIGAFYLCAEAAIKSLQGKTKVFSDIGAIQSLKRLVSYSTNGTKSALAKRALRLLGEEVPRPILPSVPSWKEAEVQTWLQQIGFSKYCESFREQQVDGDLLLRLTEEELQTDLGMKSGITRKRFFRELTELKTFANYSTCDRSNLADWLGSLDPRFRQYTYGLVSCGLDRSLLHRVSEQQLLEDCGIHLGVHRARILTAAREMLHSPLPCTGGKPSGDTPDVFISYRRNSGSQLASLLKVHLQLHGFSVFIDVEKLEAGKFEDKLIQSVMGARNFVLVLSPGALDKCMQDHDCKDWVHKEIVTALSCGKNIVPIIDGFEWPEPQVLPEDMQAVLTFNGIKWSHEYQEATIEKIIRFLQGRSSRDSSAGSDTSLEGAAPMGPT

[10] = target: Mitogen-activated protein kinase 7 (Homo sapiens) (UniProt Q13164); test: ERK5 transactivation activators in reporter cells, primary screen, cell-based, HTS (AID 1508626;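 active = luciferase signal above three times the same-plate solvent-only control wells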;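 note: luciferase driven by Gal4-ERK5 fusion binding five Gal4 sites before minimal TATA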); conditions: HeLa Gal4-ERK5 transactivation, 18 h, at 5 µM, stronger effect = higher value
Sequence of Mitogen-activated protein kinase 7 (Homo sapiens) (Q13164 whole entry, looked up, the tested form may be a part): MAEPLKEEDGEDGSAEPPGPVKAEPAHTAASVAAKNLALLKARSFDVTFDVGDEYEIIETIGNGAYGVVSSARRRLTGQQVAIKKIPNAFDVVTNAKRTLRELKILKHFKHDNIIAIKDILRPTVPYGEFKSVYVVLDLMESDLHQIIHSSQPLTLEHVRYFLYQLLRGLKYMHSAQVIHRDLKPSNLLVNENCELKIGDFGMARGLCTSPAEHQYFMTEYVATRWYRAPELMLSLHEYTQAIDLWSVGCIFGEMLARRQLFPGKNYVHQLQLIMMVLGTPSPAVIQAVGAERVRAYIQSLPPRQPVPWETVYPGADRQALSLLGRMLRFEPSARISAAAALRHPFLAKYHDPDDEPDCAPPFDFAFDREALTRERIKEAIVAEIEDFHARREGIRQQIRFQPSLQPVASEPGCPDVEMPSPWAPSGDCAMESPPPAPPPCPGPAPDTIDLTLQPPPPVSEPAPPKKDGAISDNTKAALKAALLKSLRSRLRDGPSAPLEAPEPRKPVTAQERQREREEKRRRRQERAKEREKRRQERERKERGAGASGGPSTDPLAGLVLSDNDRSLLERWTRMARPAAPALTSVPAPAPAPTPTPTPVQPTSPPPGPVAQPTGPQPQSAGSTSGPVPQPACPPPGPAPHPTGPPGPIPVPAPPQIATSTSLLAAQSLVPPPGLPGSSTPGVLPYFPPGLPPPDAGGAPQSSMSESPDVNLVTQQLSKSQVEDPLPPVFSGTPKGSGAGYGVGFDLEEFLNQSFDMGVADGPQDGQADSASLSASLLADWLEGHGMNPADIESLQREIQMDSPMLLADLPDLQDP

[11] = viability rescue of complex I mutant cybrids, primary screen, cell-based, galactose medium, ATP luminescence (AID 1645843;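 active = z-score of at least 1.8 in each of two replicates, scored against plate mean and spread of sample wells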;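 note: positive z means more ATP and so rescue of galactose-driven cybrid death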); conditions: complex I mutant cybrid cells, 72 h, stronger effect = higher value
F380Y = test: modulators of BK channel variants, profiling panel, selectivity assay, cell-based, U2OS BacMam, thallium flux, beta subunits (AID 1259406;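 active = thallium flux through the channel raised or lowered by more than 3 SD from vehicle-only wells, actives on both sides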;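 note: initial slope of Thallos dye fluorescence rise after thallium is added; log ratio against the mean of 0.3% DMSO vehicle wells on the same plate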); conditions: at 30 µM
F380Y/beta2Delta = test: as above; conditions: at 30 µM
[12] = target: Calcium-activated potassium channel subunit alpha-1 (Homo sapiens) + Leucine-rich repeat-containing protein 26 (Homo sapiens) (UniProt Q12791+Q2I0M4); test: as above; conditions: F380Y/Slo1WT/gamma1, at 30 µM
Sequence of Calcium-activated potassium channel subunit alpha-1 (Homo sapiens) + Leucine-rich repeat-containing protein 26 (Homo sapiens) (Q2I0M4 whole entry, looked up, one chain of several): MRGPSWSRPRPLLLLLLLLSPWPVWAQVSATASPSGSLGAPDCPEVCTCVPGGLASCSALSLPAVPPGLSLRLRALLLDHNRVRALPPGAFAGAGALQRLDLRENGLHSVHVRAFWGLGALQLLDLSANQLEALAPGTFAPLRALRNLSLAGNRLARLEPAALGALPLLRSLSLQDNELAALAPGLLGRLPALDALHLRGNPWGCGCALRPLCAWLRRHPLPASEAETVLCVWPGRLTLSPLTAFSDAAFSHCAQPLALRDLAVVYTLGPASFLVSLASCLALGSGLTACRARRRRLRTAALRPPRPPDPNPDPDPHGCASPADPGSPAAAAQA

R275C = test: as above; conditions: at 30 µM
R275C/beta1 = test: as above; conditions: at 30 µM
R275C/beta2Delta = test: as above; conditions: at 30 µM
[13] = differential killing of epithelial or mesenchymal cells, primary screen, imaging, PC-3E GFP, TEM4-18 mCherry, co-culture (AID 1345086;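 active = compounds killing one labelled cell type while sparing the other, by normalised counts and ratio limits, not self-fluorescent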;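 for all read-outs here: cells exposed to compound for 72 h before imaging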;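 for red/green cell ratio (normalised): normalised mesenchymal count divided by normalised epithelial count so high means epithelial killing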); conditions: imaging cell counts, at 1 µM; for red/green cell ratio (normalised): actives lie on both sides, counts scaled to control wells, 1 = unselective
[14] = ovarian cancer cell viability with rucaparib, profiling panel, oncology-focused library, rucaparib conditional (AID 1508598); conditions: patient-derived ovarian cancer cells, CellTiter-Glo viability, 144 h, stronger effect = lower value
[15] = hESC survival regulators, cell-based (AID 493140; call rule not given here;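 note: cells exposed to compounds for four days before counting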); conditions: human embryonic stem cell survival screen; stronger effect = higher value
[16] = stronger effect = lower value, cell number ratio, induced over uninduced
[17] = measured here: relative caspase fold change +Dox/-Dox
[18] = measured here: total cells with miR-34 induction, stronger effect = lower value
[19] = measured here: total cells without miR-34 induction
[20] = MELAS cybrid survival, CellTiter-Glo 48 h, stronger effect = higher value
[21] = Rieske KO mouse fibroblast survival, CellTiter-Glo 72 h
[22] = measured here: epithelial PC-3E GFP cell survival
[23] = measured here: mesenchymal TEM4-18 mCherry cell survival

CCC(=O)OCC(=O)[C@@]1(OC(=O)CC)[C@@H](C)C[C@H]2[C@@H]3CCC4=CC(=O)C=C[C@]4(C)[C@@]3(Cl)[C@@H](O)C[C@@]21C
1.6 and 1.23: fold change [7, 17]
active: log fold change Tl+ flux (F380Y) -0.163 | log fold change Tl+ flux (R275C) -0.105
6840 and 6120: cell count [7, 18]
inactive: parasite load remaining [1] 87.4% and 97.8% | fluorescence ratio [2] 1.01 | inhibition [3] 0.45% | inhibition [4] 2.57% | fluorescence ratio [5] 0.96 | inhibition [6] -4.35% | fold change [7, 16] 0.914 and 0.792 | z-score [8, 20] 0.616 | remaining NAD [9] 10 nM | luciferase signal [10] 188 AU | z-score [11] -1.24 | log fold change Tl+ flux (F380Y/beta2Delta) -0.0617 | log fold change Tl+ flux [12] 0.021 | log fold change Tl+ flux (R275C/beta1) 0.0418 | log fold change Tl+ flux (R275C/beta2Delta) 0.0132
1.23: z-score [8, 21]
126% and 93.5%: viability [1]
7490 and 7730: cell count [7, 19]

COc1cccc2c1CCC1CC(=O)CC[C@]21C (some centres not stated)
1: normalised cell number [13, 22]
inactive: inhibition [6] -1.22% | red/green cell ratio (normalised) [13] 0.76
0.76: normalised cell number [13, 23]

OC[C@H]1O[C@@H](Oc2cc(O)cc(/C=C/c3ccc(O)cc3)c2)[C@H](O)[C@@H](O)[C@@H]1O
78.3%: viability [1]
inactive: parasite load remaining [1] 100% | fluorescence ratio [2] 1 | inhibition [3] 3.56% | inhibition [4] 10.7% | fluorescence ratio [5] 0.98 | inhibition [6] 15% | log fold change Tl+ flux (F380Y) 0.0295 | log fold change Tl+ flux (F380Y/beta2Delta) -0.0576 | log fold change Tl+ flux [12] -0.0684 | log fold change Tl+ flux (R275C) -0.101 | log fold change Tl+ flux (R275C/beta1) -0.0629 | log fold change Tl+ flux (R275C/beta2Delta) -0.0169

COc1ccc(-c2oc3c(CC=C(C)C)c(O[C@@H]4O[C@H](CO)[C@@H](O)[C@H](O)[C@H]4O)cc(O)c3c(=O)c2O[C@@H]2O[C@@H](C)[C@H](O)[C@@H](O)[C@H]2O)cc1
68.9%: viability [1]
1.01: normalised cell number [13, 22]
1.13: normalised cell number [13, 23]
inactive: parasite load remaining [1] 70.8% | fluorescence ratio [2] 1 | inhibition [3] -9.9% | inhibition [4] -2.41% | fluorescence ratio [5] 0.98 | inhibition [6] 4.03% | red/green cell ratio (normalised) [13] 1.12 | luciferase signal [10] 48 AU | log fold change Tl+ flux (F380Y) 0.00269 | log fold change Tl+ flux (F380Y/beta2Delta) -0.0493 | log fold change Tl+ flux [12] -0.0341 | log fold change Tl+ flux (R275C) -0.04 | log fold change Tl+ flux (R275C/beta1) 0.009 | log fold change Tl+ flux (R275C/beta2Delta) -0.0522

O=C(O[C@@H]1Cc2c(O)cc(O)cc2O[C@@H]1c1cc(O)c(O)c(O)c1)c1cc(O)c(O)c(O)c1
5880: cell count [7, 19]
0.79: normalised cell number [13, 22]
0.91: normalised cell number [13, 23]
inactive: parasite load remaining [1] 87.1% | inhibition [3] -3.56% | inhibition [6] 15.4% | red/green cell ratio (normalised) [13] 1.15 | fold change [7, 16] 0.998 | viability ([14]; at 0.000305 µM, OCI-C5x cells, with rucaparib 10 µM, 100% = cells with rucaparib alone) 112% | viability ([14]; at 0.000305 µM, OCI-C5x cells, without rucaparib) 121% | viability ([14]; at 0.000305 µM, OCI-P5x cells, with rucaparib 20 µM, 100% = cells with rucaparib alone) 103% | viability ([14]; at 0.000305 µM, OCI-P5x cells, without rucaparib) 104% | viability ([14]; at 0.00122 µM, OCI-C5x cells, with rucaparib 10 µM, 100% = cells with rucaparib alone) 120% | viability ([14]; at 0.00122 µM, OCI-C5x cells, without rucaparib) 118% | viability ([14]; at 0.00488 µM, OCI-C5x cells, with rucaparib 10 µM, 100% = cells with rucaparib alone) 123% | viability ([14]; at 0.00488 µM, OCI-C5x cells, without rucaparib) 116% | viability ([14]; at 0.00488 µM, OCI-P5x cells, without rucaparib) 107% | viability ([14]; at 0.0195 µM, OCI-C5x cells, with rucaparib 10 µM, 100% = cells with rucaparib alone) 104% | viability ([14]; at 0.0195 µM, OCI-C5x cells, without rucaparib) 117% | viability ([14]; at 0.0195 µM, OCI-P5x cells, without rucaparib) 100% | viability ([14]; at 0.0781 µM, OCI-C5x cells, with rucaparib 10 µM, 100% = cells with rucaparib alone) 118% | viability ([14]; at 0.0781 µM, OCI-C5x cells, without rucaparib) 119% | viability ([14]; at 0.0781 µM, OCI-P5x cells, without rucaparib) 106% | viability ([14]; at 0.313 µM, OCI-C5x cells, with rucaparib 10 µM, 100% = cells with rucaparib alone) 109% | viability ([14]; at 0.313 µM, OCI-C5x cells, without rucaparib) 120% | viability ([14]; at 0.313 µM, OCI-P5x cells, without rucaparib) 110% | viability ([14]; at 1.25 µM, OCI-C5x cells, with rucaparib 10 µM, 100% = cells with rucaparib alone) 111% | viability ([14]; at 1.25 µM, OCI-C5x cells, without rucaparib) 108% | viability ([14]; at 1.25 µM, OCI-P5x cells, without rucaparib) 104% | viability ([14]; at 5 µM, OCI-C5x cells, with rucaparib 10 µM, 100% = cells with rucaparib alone) 117% | viability ([14]; at 5 µM, OCI-C5x cells, without rucaparib) 114% | luciferase signal [10] 48 AU
76.9%: viability [1]
0.749: fold change [7, 17]
5870: cell count [7, 18]
active: fluorescence ratio [2] 0.63 | inhibition [4] 32.2% | fluorescence ratio [5] 0.8 | viability ([14]; at 0.00122 µM, OCI-P5x cells, with rucaparib 20 µM, 100% = cells with rucaparib alone) 73.5% | viability ([14]; at 0.00122 µM, OCI-P5x cells, without rucaparib) 91% | viability ([14]; at 0.00488 µM, OCI-P5x cells, with rucaparib 20 µM, 100% = cells with rucaparib alone) 90.4% | viability ([14]; at 0.0195 µM, OCI-P5x cells, with rucaparib 20 µM, 100% = cells with rucaparib alone) 82.9% | viability ([14]; at 0.0781 µM, OCI-P5x cells, with rucaparib 20 µM, 100% = cells with rucaparib alone) 96.1% | viability ([14]; at 0.313 µM, OCI-P5x cells, with rucaparib 20 µM, 100% = cells with rucaparib alone) 94.4% | viability ([14]; at 1.25 µM, OCI-P5x cells, with rucaparib 20 µM, 100% = cells with rucaparib alone) 97.8% | viability ([14]; at 5 µM, OCI-P5x cells, with rucaparib 20 µM, 100% = cells with rucaparib alone) 89.7% | viability ([14]; at 5 µM, OCI-P5x cells, without rucaparib) 92.1%

CC1(C)SC2C(NC(=O)COc3ccccc3)C(=O)N2C1C(=O)O (configuration not stated)
94.2%: viability [1]
1.37: fold change [7, 17]
11000: cell count [7, 18]
active: fluorescence ratio [2] 0.71
11100: cell count [7, 19]
inactive: parasite load remaining [1] 83.2% | inhibition [3] -3.18% | inhibition [4] -5.05% | fluorescence ratio [5] 1.01 | inhibition [6] 3.81% | fold change [7, 16] 0.993 | z-score [11] 1.5 | log fold change Tl+ flux (F380Y) -0.00633 | log fold change Tl+ flux (F380Y/beta2Delta) 0.0322 | log fold change Tl+ flux [12] -0.0109 | log fold change Tl+ flux (R275C) 0.00635 | log fold change Tl+ flux (R275C/beta1) 0.0123 | log fold change Tl+ flux (R275C/beta2Delta) -0.0109

C#C[C@]1(O)CC[C@H]2[C@@H]3CCC4=CC(=O)CC[C@@H]4[C@H]3CC[C@@]21C
0.0145 and -0.237: z-score [8, 21]
9490 and 9470 and 10100: cell count [7, 19]
3.48 and 0.712 and 1.56: fold change [7, 17]
9410 and 9190 and 8090: cell count [7, 18]
inactive: survival [15] 14.7 | fluorescence ratio [2] 0.96 | inhibition [3] 1.36% | inhibition [4] 3.34% | fluorescence ratio [5] 0.96 | inhibition [6] -1.74% | fold change [7, 16] 0.992 and 0.97 and 0.797 | z-score [8, 20] 0.108 and 0.243 | remaining NAD [9] 10 nM | luciferase signal [10] 48 AU | z-score [11] -0.71 and 0.54 | log fold change Tl+ flux (F380Y) 0.0234 | log fold change Tl+ flux (F380Y/beta2Delta) 0.0279 | log fold change Tl+ flux [12] 0.0181 | log fold change Tl+ flux (R275C) 0.0301 | log fold change Tl+ flux (R275C/beta1) 0.0324 | log fold change Tl+ flux (R275C/beta2Delta) 0.062
